# Experimental data reported in PubChem BioAssay (NCATS).
# Where “and” joins values, the source holds several entries; their conditions need not be identical. Equal values may be shown once. Inconclusive results are not listed. Where a call stands in place of a potency, no number is given. Unmarked numbers belong to inactive results. Calls of active or inactive are those of the source. The call rests on the fitted dose curve; in most records, active means well fitted curve in the direction sought with a large enough effect; inconclusive means small, poorly fitted or top-dose-only effect, or another doubt; inactive means no such curve, though single readings can be large; an effect the other way counts as inactive or inconclusive.
# Columns and labels:
# [1] = target: Cellular tumor antigen p53 (Homo sapiens) (UniProt P04637); test: Primary qHTS for small molecule compounds that upregulate eGFP-tagged delta133p53alpha (in N-terminal) cells. (AID 2060322); details: NCI-H358 eGFP-delta133p53alpha fluorescence, 24 h; activation: stronger effect = higher value; further: nearly all actives have a fitted effect of over 75% in size
# Sequence of Cellular tumor antigen p53 (Homo sapiens) (P04637 whole entry, looked up): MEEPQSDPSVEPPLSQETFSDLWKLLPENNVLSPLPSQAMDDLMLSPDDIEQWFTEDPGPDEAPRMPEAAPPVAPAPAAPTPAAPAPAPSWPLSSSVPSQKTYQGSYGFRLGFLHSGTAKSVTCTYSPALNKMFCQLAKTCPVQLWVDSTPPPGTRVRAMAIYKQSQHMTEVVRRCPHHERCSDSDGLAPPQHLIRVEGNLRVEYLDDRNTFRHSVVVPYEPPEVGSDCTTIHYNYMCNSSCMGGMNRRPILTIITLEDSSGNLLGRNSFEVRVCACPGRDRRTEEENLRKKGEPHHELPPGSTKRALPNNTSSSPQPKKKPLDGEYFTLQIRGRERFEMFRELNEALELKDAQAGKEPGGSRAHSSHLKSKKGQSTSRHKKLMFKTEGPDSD
# How it was run: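 NCI-H358 cells pre-induced 24 h with 10 ng/ml doxycycline to express N-terminal eGFP-delta133p53alpha, then dosed 24 h at 37C without doxycycline; fixed, Hoechst-stained, GFP intensity by laser scanning cytometry, normalized to DMSO (0%) and 57.5 uM 5-azacytidine (100%).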
# [2] = target: Aldehyde dehydrogenase, mitochondrial (Homo sapiens) (UniProt P05091); test: qHTS for Inhibitors of the Aldehyde Dehydrogenase Family (ALDH2) Primary screen (AID 2061308); details: ALDH2 enzyme inhibition qHTS, 1536-well; series mostly up to 56 µM; further: nearly all actives have a fitted effect of over 55% in size
# [3] = target: Retinaldehyde dehydrogenase 3 (Homo sapiens) (UniProt P47895); test: qHTS for Inhibitors of the Aldehyde Dehydrogenase Family (ALDH1A3) Primary screen (AID 2061315); details: ALDH inhibition qHTS; series mostly up to 56 µM
# [4] = BET inhibitor-based combinations targeting novel dependencies in MECOM-rearranged (r) AML: SET-2 cell line (AID 2202231); details: SET-2 AML cells viability, CellTiter-Glo luminescence, 48 h; viability: stronger effect = lower value, concentration not given here; further: nearly all actives have a fitted effect of over 35% in size; further: potency means the concentration at half of the fitted maximal effect
# How it was run: (§1)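 Luminescent ATP readout (CellTiter-Glo) after 48 hr drug exposure gives viability. Curves span 11 concentrations and are normalized to DMSO and empty wells. Activity is reported as area under the curve and its Z-transform within each cell line.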
# [5] = BET inhibitor-based combinations targeting novel dependencies in MECOM-rearranged (r) AML: HNT-34 cell line (AID 2202234); details: HNT-34 AML viability, CellTiter-Glo luminescence, 48 h; series mostly up to 46 µM; further: nearly all actives have a fitted effect of over 35% in size; further: potency means the concentration at half of the fitted maximal effect
# How it was run: (§2)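 Luminescent ATP readout (CellTiter-Glo, 15 min at room temperature) after 48 hr drug exposure gave viability. Dose-response curves, normalized to DMSO and empty-well controls, were summarized as area under the curve and its mean-centred Z-score.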
# [6] = BET inhibitor-based combinations targeting novel dependencies in MECOM-rearranged (r) AML: UCSD-AML1 cell line (AID 2202235); details: UCSD-AML1 AML cells viability, CellTiter-Glo, 48 h; series mostly up to 46 µM; further: nearly all actives have a fitted effect of over 40% in size
# How it was run: as §2
# [7] = BET inhibitor-based combinations targeting novel dependencies in MECOM-rearranged (r) AML: AML-191 cell line (AID 2202236; further: nearly all actives have a fitted effect of over 35% in size; further: potency means the concentration at half of the fitted maximal effect); details: AML-191 viability, CellTiter-Glo luminescence, 48 h; series mostly up to 46 µM
# How it was run: as §1
# [8] = BET inhibitor-based combinations targeting novel dependencies in MECOM-rearranged (r) AML: AML-194 cell line (AID 2202237; further: nearly all actives have a fitted effect of over 40% in size; further: potency means the concentration at half of the fitted maximal effect); details: AML-194 (MECOM-r AML) viability, CellTiter-Glo, 48 h; series mostly up to 46 µM
# How it was run: as §1
# [9] = BET inhibitor-based combinations targeting novel dependencies in MECOM-rearranged (r) AML: MV-4-11 cell line (AID 2202233); details: MV-4-11 AML viability, CellTiter-Glo luminescence, 48 h; series mostly up to 46 µM; further: nearly all actives have a fitted effect of over 45% in size; further: potency means the concentration at half of the fitted maximal effect
# How it was run: as §2
Structure (SMILES),activation [1],Potency [2],Potency [3],viability [4] [%],Potency [5],Potency [6],Potency [7],Potency [8],Potency [9],Potency [4]
CS(=O)(=O)N(Cc1ccco1)CC(O)Cn1c2ccccc2c2ccccc21 (centres undefined),-2.66%,inactive,inactive,98.8,inactive,inactive,inactive,inactive,,
CCCOc1ccn2c(C(C)=O)cc(-c3ccccc3S(C)(=O)=O)c2c1,-0.333%,inactive,inactive,93,,inactive,,inactive,18.6 µM (active),
O=C(NCC(=O)N1CCCC1)Nc1ccc2cnccc2c1,7.14%,inactive,inactive,109,inactive,inactive,inactive,inactive,,
CN(C)CC(C)(C)CNc1nn2c(-c3ccccc3)nnc2cc1C1CCC1,-1.72% and 7.14%,inactive,inactive,113,,inactive,inactive,inactive,inactive,
COc1cc(Nc2nc3ccccc3nc2NS(=O)(=O)c2ccc(NC(=O)c3ccc(C)c(OC)c3)cc2)cc(OC)c1,-16.4% and -17%,inactive,inactive,111,inactive,inactive,,inactive,,
Cc1c(Cn2c(C)nc3c(C(=O)O)cc(N4CCOCC4)cc32)cccc1C(F)(F)F,-0.853% and -13.4%,inactive,inactive,98.9,5.9 µM (active),,4.68 µM (active),inactive,4.68 µM (active),
COc1cc2c(Nc3ccc(NC(=O)c4ccccc4)cc3)ncnc2cc1OCCCN1CCOCC1,32.6%,inactive,inactive,,1.32 µM (active),,20.9 µM (active),23.5 µM (active),1.66 µM (active),26.3 µM (active)
